Screening data as filed in PubChem.
This excerpt belongs to a sample that is enriched for hits.
PTK2B oligo ant: blocks oligomerization of human Pyk2 in cells; Q14289; Q293 cells, Pyk2 FERM NanoBiT luminescence; hits give low values; z-score (the deposit names both 25 µM and 10 µM); 99,000 tested, 0.83% active; AID 1347419;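 active = Z-score of -3 or lower, scaled per plate to the spread of control and sample wells; inactive = z-score above -3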;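 also: negative z-score means lost luminescence so less FERM oligomerization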
hDAT+cocaine: changed human dopamine transporter uptake under cocaine IC80; Q01959; LLC-PK1 hDAT cells, [14C]-dopamine uptake with cocaine IC80; actives deviate in either direction; 110,000 tested, 1.3% active; AID 449768; B-score at 10 µM;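 active = Z score or B-score, a plate-position-corrected score, falls beyond the plate's 99.7% confidence bounds, in either direction; inactive = both scores lie inside the 99.7% bounds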;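 also: scored against the spread of the other compound wells on the same plate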
FAK blocker: inhibitors of human focal adhesion kinase; biochemical FAK kinase activity assay; inhibition, %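 (tested at 7 µM)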; 97,000 tested, 0.84% active; AID 727; in the data active = inhibition above about 19%;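 also: 0% = DMSO and 100% = reference compound high control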
Target sequence (Q05397 whole entry, looked up): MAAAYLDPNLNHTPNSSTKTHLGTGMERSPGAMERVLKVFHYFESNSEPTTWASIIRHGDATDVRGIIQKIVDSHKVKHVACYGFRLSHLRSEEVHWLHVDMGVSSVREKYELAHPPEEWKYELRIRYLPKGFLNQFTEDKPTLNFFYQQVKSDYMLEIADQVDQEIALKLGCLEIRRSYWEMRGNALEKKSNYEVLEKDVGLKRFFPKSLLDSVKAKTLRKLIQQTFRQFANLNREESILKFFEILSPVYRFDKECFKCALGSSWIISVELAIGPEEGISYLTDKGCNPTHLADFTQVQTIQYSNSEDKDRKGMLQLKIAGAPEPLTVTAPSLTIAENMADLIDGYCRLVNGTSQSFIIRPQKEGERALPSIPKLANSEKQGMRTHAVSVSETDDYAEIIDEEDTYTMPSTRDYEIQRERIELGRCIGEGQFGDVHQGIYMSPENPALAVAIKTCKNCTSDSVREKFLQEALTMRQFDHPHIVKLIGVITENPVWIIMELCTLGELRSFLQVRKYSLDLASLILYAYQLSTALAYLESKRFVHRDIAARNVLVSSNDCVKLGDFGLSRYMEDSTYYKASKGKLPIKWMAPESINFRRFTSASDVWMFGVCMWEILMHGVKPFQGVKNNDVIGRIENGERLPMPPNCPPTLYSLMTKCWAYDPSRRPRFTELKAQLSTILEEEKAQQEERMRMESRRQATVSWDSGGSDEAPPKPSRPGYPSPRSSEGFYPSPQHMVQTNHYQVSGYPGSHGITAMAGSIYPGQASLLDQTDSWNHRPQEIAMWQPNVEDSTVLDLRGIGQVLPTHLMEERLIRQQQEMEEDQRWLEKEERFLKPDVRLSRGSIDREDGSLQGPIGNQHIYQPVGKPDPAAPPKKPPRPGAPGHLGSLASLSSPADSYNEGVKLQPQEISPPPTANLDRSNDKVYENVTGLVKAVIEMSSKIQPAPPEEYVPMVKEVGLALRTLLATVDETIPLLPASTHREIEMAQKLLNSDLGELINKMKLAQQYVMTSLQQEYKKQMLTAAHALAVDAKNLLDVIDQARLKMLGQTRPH
Mac1 fbg enh: enhancers of human CD11b/CD18 binding to fibrinogen; P05107+P11215; K562 CD11b/CD18 adhesion to fibrinogen, ATPlite luminescence; activation, % at 10 µM; 93,000 tested, 0.07% active;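 active = 10 µM primary screen giving 50% or more activity, confirmed by 40% or more on retest at that dose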
CD11b adhes inh: inhibitors of human CD11b/CD18 binding to fibrinogen. P05107+P11215. K562 CD11b/CD18 adhesion to fibrinogen, ATPlite luminescence; Mn2+ added to activate the integrin. inhibition, % at 10 µM. 93,000 tested, 0.54% active. AID 1497;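 active = primary inhibition of 50% or more at 10 µM, then 40% or more on retest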
D1 mod: allosterically modulates the human D1 dopamine receptor; P21728; HEK293 D1, CRE-luciferase, dopamine EC30 potentiation; actives deviate in either direction; B-score at 10 µM; 58,000 tested, 5.9% active; AID 641;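 active = luminescence count or its row- and column-corrected plate score outside the 99.7% band of the plate's sample wells, on either side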
D1 PAM confirm: confirmation of human D1 dopamine receptor allosteric modulators; luminescence at 10 µM; HEK293 D1 CRE-luciferase, dopamine EC30 potentiation; hits give high values; 2,200 tested, 88% active; shares compounds with D1 mod;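 active = luminescence in either of two replicates above the same-plate mean plus 3 SD of the low-dose dopamine control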
D1 ag no DA: secondary test of D1 modulators: activity without dopamine; shares compounds with D1 mod; AID 646; 1,900 tested, 0.8% active; HEK293 D1 CRE-luciferase, luminescence, no dopamine; hits give high values; luminescence at 10 µM; in the data active = luminescence above about 3900
Isoprot counter: isoproterenol response counter-screen activity for D1 modulators; shares compounds with D1 mod; HEK293 D1 CRE-luciferase, isoproterenol EC30 counter-screen; calls only at 10 µM; 2,200 tested, 63% active;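 active = luminescence in either replicate above plate mean of wells with a partly effective reference agonist dose plus 3 SD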;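 also: isoproterenol raises cAMP through native beta-adrenoceptor Gs so signal bypasses D1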
Starred values were filed as active, the others as inactive; i = inactive; . = no result given; + = active, no number.

SMILES | PTK2B oligo ant | hDAT+cocaine | FAK blocker | Mac1 fbg enh | CD11b adhes inh | D1 mod | D1 PAM confirm | D1 ag no DA | Isoprot counter
CCOC(=O)C1CCN(c2ncnc3c2oc2ccccc23)CC1 | 0.13 | 0.813 | 10.0 | -3.4 | 36.0 | -0.0361 | . | . | .
CCOc1ccc(C2C(C#N)=C(N)SC(N)=C2C#N)cc1OC | . | 0.194 | . | -2.7 | -2.5 | 6.06* | 10912* | 1684 | i
COc1ccc(CNC(=O)CSc2nnnn2-c2ccc(O)cc2)cc1 | 0.03 | 1.42 | 5.2 | -5.5 | 5.7 | -0.327 | . | . | .
CNC(=O)COC(=O)c1cc(=O)[nH]c2ccccc12 | -0.28 | -0.346 | 3.5 | . | . | . | . | . | .
Clc1ccccc1-c1nn2c(-c3ccncc3)nnc2s1 | -1.63 | 0.27 | 1.8 | -2.8 | -2.9 | 4.87* | 7940* | 1776 | i
COc1ccccc1CN1[C@@H](CC(=O)O)c2cc(F)ccc2S1(=O)=O | . | -0.81 | . | . | . | . | . | . | .
c1ccc(-c2csc3nnc(SCc4ccc5c(c4)OCO5)n23)cc1 | . | -0.348 | -3.4 | 3.0 | 8.3 | 6.78* | 16212* | 2144 | +
CCOC(=O)c1c(NC(=O)CSc2nnnn2C)sc(C)c1C | -0.82 | 0.156 | -1.1 | . | . | 1.71 | . | . | .
CCOC(=O)CSc1nc2ccccc2c(=O)n1Cc1ccco1 | 0.18 | -0.143 | . | -5.6 | 8.4 | . | . | . | .
CCCCNc1nc2c(c(=O)n(C)c(=O)n2C)n1CCC | . | -0.107 | . | . | . | . | . | . | .
C1CCC(c2nn3c(-c4n[nH]c5c4CCC5)nnc3s2)CC1 | -0.48 | 0.581 | 6.4 | 7.3 | 5.0 | 6.32* | 15420* | 1752 | i
COC(=O)C(NC(=O)c1ccc(C)cc1)(Nc1cccc(C)n1)C(F)(F)F (configuration not stated) | -0.2 | 1.17 | 1.3 | . | . | . | . | . | .
CCCCCCS(=O)Cc1ccccc1 (configuration not stated) | 1.94 | -0.715 | . | -4.0 | 0.2 | 0.126 | . | . | .
CCCc1nc(N2CCOCC2)c(C#N)c2c1CCCC2 | 0.07 | -0.147 | 0.4 | -0.5 | 0.3 | 6.54* | 7888* | 1524 | i
CCOc1ccc(CC(=O)Nc2c(C(N)=O)oc3ccccc23)cc1OCC | 0.54 | -1 | -3.7 | . | . | 4.51* | 7352* | 1544 | i
Cc1cccc(NC(=S)N(CCN(C)C)C(C)c2ccccn2)c1 (configuration not stated) | 1.18 | 0.187 | 0.5 | -3.0 | -0.5 | . | . | . | .
COc1ccc(OCCCc2c(C)n[nH]c2C)cc1 | 0.43 | . | -1.0 | 0.9 | 16.1 | . | . | . | .
CCOc1cccc2cc(C(=O)Nc3cc(C)on3)c(=O)oc12 | 1.13 | -0.566 | -1.2 | 61.9 | 3.1 | 2.6* | 4892 | 1608 | i
O=C1CSc2ccccc2N1Cc1ccccc1F | -0.32 | 0.0535 | -1.7 | -3.6 | 5.2 | 3.51* | 6672* | 1472 | i
COc1ccc(C2c3sc(=O)[nH]c3SC3C4CCC(C4)C23)cc1 (configuration not stated) | -0.53 | 0.312 | 0.1 | -0.8 | -35.9 | 15.8* | 27840* | 1724 | +
CC(C)c1cc(N2CCN(C(=O)c3ccco3)CC2)n2c(nc3ccccc32)c1C#N | . | 0.1 | 3.0 | -0.2 | 2.6 | 5.95* | 8868* | . | +
C=CCOc1cccc(C2C(C(=O)c3ccc(C)o3)=C(O)C(=O)N2c2nccs2)c1 (configuration not stated) | -0.6 | 0.201 | -5.1 | -5.4 | 22.6 | -0.319 | . | . | .
CCOC(=O)C1CCCN(C(=O)c2cc3nc(-c4cccc(OC)c4)cc(C(F)(F)F)n3n2)C1 (configuration not stated) | -0.92 | 2.7* | 3.6 | 7.1 | -0.3 | 10.7* | 14152* | 1432 | +
Cc1ccc(S(=O)(=O)N2CCc3ccccc3C2CN2C(=O)c3ccccc3C2=O)cc1 (configuration not stated) | -1.58 | -0.127 | 4.3 | 0.2 | 42.5 | . | . | . | .
COc1ccc(-c2nnc3sc(-c4cccs4)nn23)cc1OC | -1.23 | -0.0336 | -10.5 | 25.6 | -10.5 | 4.95* | 12160* | . | +
SMILES | PTK2B oligo ant | hDAT+cocaine | FAK blocker | Mac1 fbg enh | CD11b adhes inh | D1 mod | D1 PAM confirm | D1 ag no DA | Isoprot counter
C1=Nc2c(NCc3ccccc3)ncnc2Oc2ccccc21 | -1.24 | 0.936 | 2.3 | . | . | 7.98* | 10088* | 1584 | +
COc1ccc(S(=O)(=O)N(CC(=O)N/N=C/c2cccs2)c2ccc(C)cc2)cc1OC | -2.51 | -0.511 | 0.5 | -1.9 | 8.4 | . | . | . | .
Cc1c(-c2ccccc2)nc(N)c(C#N)c1-c1ccco1 | 1.52 | -0.0439 | -8.1 | 2.7 | -6.8 | 4.96* | 15044* | 1636 | i
CCCCNC(=O)CC(=O)Nc1ccccc1C(=O)O | -0.5 | -0.901 | -0.3 | -1.8 | 7.8 | 0.347 | . | . | .
CCOc1ccc(-c2noc(COC)n2)cc1OC | -0.24 | -0.149 | -2.8 | -0.2 | -3.0 | 3.39* | 8824* | 1732 | i
COc1ccccc1OCCCc1c(C)n[nH]c1C | 1.42 | 0.125 | -2.6 | -6.5 | 5.6 | -0.516 | . | . | .
N#Cc1cc2c(nc1SCc1cccnc1)CCCCC2 | -2.01 | 0.739 | 4.0 | 0.0 | 5.1 | 10.2* | 23880* | 1748 | +
N#Cc1c(N)sc2c1CCCCCC2 | 0.14 | -0.0972 | . | -1.7 | 16.1 | 5.85* | 13464* | 1508 | i
CCOc1ccc(-c2noc(CCC(N)=O)n2)cc1OCC | 0.89 | 2.06 | . | -2.7 | 7.9 | 11.3* | 16532* | 1780 | +
Cc1sc2nc(CN3CCN(S(=O)(=O)c4cccc5nonc45)CC3)[nH]c(=O)c2c1C | -1.09 | 1.42 | 2.2 | -4.2 | -5.9 | 3.64* | 8576* | 1552 | i
CCOC(=O)c1c(NC(=O)CSc2nnnn2CC)sc(C)c1C | -0.91 | 0.0217 | 0.6 | 1.4 | 3.1 | 3.87* | 13084* | 1736 | +
CCCCn1c(=O)[nH]c(=O)c2c1nc(COc1ccc(C#N)cc1)n2CCC | 0.11 | -0.109 | -3.7 | -0.7 | -18.5 | 0.517 | . | . | .
COc1ccc(-c2ccc(=O)n(Cc3cc(=O)n4ccccc4n3)n2)cc1 | 0.44 | 1.17 | -3.8 | 3.9 | 1.1 | 26.3* | 20696* | 1572 | +
COc1cc(S(=O)(=O)NCC2OCCc3ccccc32)ccc1-n1cnnn1 (configuration not stated) | 0.15 | 0.319 | 1.0 | 8.2 | -5.7 | . | . | . | .
Cc1nc(NC(=O)CSc2nnnn2Cc2ccccc2)sc1C | -0.99 | 0 | 0.2 | 2.2 | -10.5 | 0.708 | . | . | .
CC(=O)Nc1ccc(S(=O)(=O)N(C2=NCC(C)S2)c2ccccc2)cc1 (configuration not stated) | -1.42 | 0.501 | 0.5 | . | . | 19.1* | 5700 | 1632 | i
Cc1cc(NCCCN2CCOCC2)n2ncc(-c3ccc(Cl)cc3)c2n1 | 0.4 | -0.257 | -4.7 | 0.7 | 1.5 | -1.37 | . | . | .
